KB-3-1 cytotox: qHTS assay for MDR1-selective chemotherapeutics: Primary screen using the parental adenocarcinoma cell KB-3-1. AID 1347075, 2019. 400,000 compounds, 1.4% hits. KB-3-1 viability, CellTiter-Glo ATP luminescence, 72 h. Potency, µM (doses to about 46.1 µM), usual class: cytotoxic; further: nearly all actives have a fitted effect of over 60% in size
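KB-3-1 parental drug-naive adenocarcinoma cells in DMEM/10% FBS, incubated 72 h at 37 C with pin-transferred compounds across a concentration series. Viability by CellTiter-Glo luminescence; concentration-response curves fitted after normalization.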
HT1080 IDH1KD tx: qHTS for induction of synthetic lethality in tumor cells producing 2HG: qHTS for the HT-1080-IDH1KD cell line; HT-1080 IDH1 knockdown viability, ATP luminescence, 48 h; Potency, µM (series often up to 46.1 µM), for inactives: at the top dose activity, negative = toxicity, usual class: cytotoxic; 360,000 compounds, 2% hits; AID 686971, 2013;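 further: 0% = DMSO wells and -100% = cell-free medium wells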
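% activity derives from luminescence (CellTiter-Glo), normalised to DMSO and no-cell wells. HT-1080-IDH1KD cells, 750/well, had 48 h compound exposure at 37 °C.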
KB-V1 MDR tox: qHTS assay for MDR1-selective chemotherapeutics: Primary screen using the drug-selected MDR subline cells KB-V1; KB-V1 MDR cells viability, CellTiter-Glo, 72 h; Potency, µM (series often up to 46.1 µM), usual class: cytotoxic; 400,000 compounds, 3.4% hits; further: nearly all actives have a fitted effect of over 60% in size
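Potencies derive from concentration-effect curves fitted to normalized luminescence (CellTiter-Glo) of KB-V1 cells treated for 72 h at 37 degrees C in phenol-red-free DMEM containing 10% FBS.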
DT40 TDP1 no CPT: qHTS for Inhibitors of human tyrosyl-DNA phosphodiesterase 1 (TDP1): qHTS in cells in absence of CPT | DT40 Tdp1-/- hTDP1 cells, no CPT, ATP luminescence, 48 h | Potency, µM (doses to about 46.2 µM), for inactives: at the top dose activity change, negative = growth inhibition, usual class: inhibitors | AID 686978, 2013 | 420,000 compounds, 15% hits; further: nearly all actives have a fitted effect of over 55% in size
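Camptothecin absent (DMSO only). Human TDP1-complemented DT40 knockout cells, 400 cells/well, 37 °C for minimum 48 hr; ATP measured via CellTiter-Glo, 30 min dark incubation, luminescence.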
DT40 TDP1 CPT: qHTS for Inhibitors of human tyrosyl-DNA phosphodiesterase 1 (TDP1): qHTS in cells in presence of CPT. chicken DT40 Tdp1-/-;hTDP1 cells + 20 nM CPT, ATP luminescence, 48 h. Potency, µM (series often up to 46.2 µM), for inactives: at the top dose activity change, negative = growth inhibition, most hits filed as inhibitors. 420,000 compounds, 12% hits; further: nearly all actives have a fitted effect of over 55% in size
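Cell growth measured by CellTiter-Glo luminescence after a minimum 48 h, 37 C compound exposure with 20 nM CPT in Tdp1-knockout DT40 cells stably expressing hTDP1, seeded 400/well; qHTS titration format.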
HT1080-NT tox: qHTS for induction of synthetic lethality in tumor cells producing 2HG: qHTS for the HT-1080-NT fibrosarcoma cell line. HT-1080-NT fibrosarcoma viability, CellTiter-Glo ATP luminescence, 48 h. Potency, µM (titrated, usually from 46.1 µM), without a hit: at the highest dose activity, negative = less viability, actives largely listed as cytotoxic. 360,000 compounds, 1.6% hits;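 further: NT is the 2HG producing partner of a matched IDH1 knockdown line; 0% = DMSO-treated cells and -100% = media-only wells without cells; nearly all actives have a fitted effect of over 55% in size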
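750 cells/well, RPMI + 5% FBS; 2 h settle, compound pin-transfer, 48 h at 37 degrees C. CellTiter-Glo 10 min RT, luminescence. Normalized to DMSO and media-only wells.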
* = called active by the depositor; i = inactive; ? = inconclusive; nt = no result shown; [ ] = remark or other dose. Compounds with a hit are over-represented: about 19% of the library has one in this group of screens. The call rests on the fitted dose curve; in most records, active means well fitted curve in the direction sought with a large enough effect; inconclusive means small, poorly fitted or top-dose-only effect, or another doubt; inactive means no such curve, though single readings can be large; an effect the other way counts as inactive or inconclusive. Unless noted, on the % scale 0 is the no-effect control and ±100 the full control effect; potency means the concentration at half of the fitted maximal effect.

SMILES	KB-3-1 cytotox	HT1080 IDH1KD tx	KB-V1 MDR tox	DT40 TDP1 no CPT	DT40 TDP1 CPT	HT1080-NT tox
CCN(c1ccccc1)S(=O)(=O)c1ccc(Cl)c(NC(=O)COC(=O)c2ccc(O)cc2)c1	i	12%	?	?	?	9%
Cc1nc(N2CCCC2)ncc1C(=O)N1CCN(c2ccc(Cl)cc2)CC1	i	nt	i	?	?	nt
CC(=O)c1cccc(NC(=S)NC(=O)c2ccc(C)cc2)c1	i	-3%	?	18µM*	?	0%
Cc1ccc(S(=O)(=O)N2C(c3ccccc3)CC(=O)C3CN(S(=O)(=O)c4ccc(Cl)cc4)C(c4ccccc4)CC32)cc1 (stereo not drawn)	i	17%	i	?	?	9%
O=C(N/N=C/c1ccc(OC(=O)c2cccs2)cc1)c1cccc(F)c1	i	-27%	i	21µM*	23µM*	6%[9.24 µM]
COCCn1c(=S)[nH]c2cc(C(=O)N3CCN(c4cccc(Cl)c4)CC3)ccc2c1=O	i	-10%	i	4.1µM*	21µM*	-7%
COc1ccc(N2C(=O)CS/C2=N\C(=S)Nc2ccccc2)cc1	i	-15%	?	5.8µM*	6.5µM*	?
O=C(NNc1ccc(F)cc1F)c1cccs1	nt	?	nt	-25%	1%	-30%
COc1ccc(OC)c(S(=O)(=O)Nc2c(C)n(C)n(-c3ccccc3)c2=O)c1	i	10%	i	-6%	27%	21%
Cc1ccccc1C(=O)Nc1ccc2c(c1)CCCN2C(=O)c1cccs1	?	?	?	?	18µM*	?
CCCNC(=O)c1cc2nc(-c3ccc(Br)cc3)cc(C(F)(F)F)n2n1	i	nt	i	?	?	nt
Cc1oc(-c2ccccc2)nc1CS(=O)CC(=O)N1CCc2ccccc2C1 (stereo not drawn)	i	-4%	i	26µM*	9.2µM*	7%
CN1C(=O)Nc2cccc3cccc1c23	1µM*	-8%	0.46µM*	?	-25%	-17%
COc1cccc(CNC(=O)c2oc3ccc4c(c3c2C)C(=O)CC(C)(C)O4)c1OC	nt	nt	nt	16µM*	?	nt
CC(C)Oc1cccc(C(=O)C2CCCN(C(=O)c3noc4c3CCCC4)C2)c1 (stereo not drawn)	i	-28%	i	21µM*	18µM*	-25%
Cc1nc(-c2cccc(NC(=O)c3cccs3)c2)cs1	i	?	i	?	-23%	-6%
Nc1nc(-c2ccccc2)cc(-c2ccccc2O)n1	i	?	?	?	?	-26%
COc1ccccc1CNc1nc(NCCNC(C)=O)c2sccc2n1	i	17%	i	?	?	16%
Cc1c(O)ccc(C(=O)CN2CCN(c3ccccc3)CC2)c1O	i	-1%	i	23µM*	?	11%
O=C(CSc1nnc(CNC(=O)c2ccccc2)o1)Nc1nccs1	i	-5%	i	?	-25%	-2%
Cc1nn(Cc2ccccc2)c(C)c1NC(=O)c1cc(-c2cccs2)on1	i	?	4.1µM*	?	?	-2%
NS(=O)(=O)c1ccc(NC(=O)COC(=O)c2ccc([N+](=O)[O-])s2)cc1	i	2%	i	16%	-23%	-2%
COC(=O)C1=C(C(=O)OC)[C@@H]2N(C)c3ccccc3[C@@]23C[C@@H](CO)N=C3N1	i	8%	i	5%	3%	-2%
CC(=O)SC(C[N+](=O)[O-])c1cn(C(C)=O)c2ccccc12 (stereo not drawn)	?	?	?	2.9µM*	4.6µM*	-2%
Cc1cc(C)nc(N/N=C/C2=C(N3CCOCC3)C(=C/c3ccccc3)/CC2)n1	?	-5%	2.3µM*	12µM*	16µM*	-2%
SMILES	KB-3-1 cytotox	HT1080 IDH1KD tx	KB-V1 MDR tox	DT40 TDP1 no CPT	DT40 TDP1 CPT	HT1080-NT tox
COc1ccc(NC(=O)CN(C)C(=O)c2ccc(S(=O)(=O)N3CCOCC3)cc2)cc1	i	1%	?	-24%	-15%	-1%
O=C(COc1ccc(F)cc1)N1c2ccccc2CCc2ccccc21	i	1%	i	18µM*	?	-1%
CCOCCCNC(=O)C1CCCN(S(=O)(=O)c2cccc3nsnc23)C1 (stereo not drawn)	i	7%	i	-17%	13%	13%
O=C1c2ccccc2NC(c2c(Cl)cccc2Cl)N1Cc1ccccc1 (stereo not drawn)	?	?	?	18µM*	16µM*	-27%
COc1ccccc1NC(=O)CSc1nc(-c2ccccc2F)nc2cc(=O)[nH]n12	i	nt	i	?	?	nt
CC[C@]12c3[nH]c4ccccc4c3CCN1C(=O)C(CC(=O)NCc1cccc(C(F)(F)F)c1)C[C@@H]2C(=O)N1CCN(C(=O)c2ccco2)CC1 (stereo partly drawn)	i	?	i	?	18µM*	-10%
Cn1c2ccccc2c2cc(/C=N/NC(=O)c3ccccc3F)ccc21	i	18µM*	i	?	23µM*	?
COc1cc2cncc(Cc3ccc(Cl)cc3)c2cc1OC	i	-23%	i	18µM*	15µM*	-12%
Cc1ccc(S(=O)(=O)NC2=C(N3CCN(Cc4ccccc4)CC3)C(=O)c3ccccc3C2=O)cc1	i	-9%	i	16µM*	23µM*	-11%

Compound activity from PubChem.
